# Experimental data taken from PubChem BioAssay (NCI).
# The panel holds about 83,000 compounds, 20% with a hit somewhere; the sample as a whole holds those more often.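 The endpoint reported here, percent growth, reads 100 for growth as untreated, 0 for no net growth and -100 for all cells dead.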 A number with no mark means an inactive call. Calls of active or inactive are those of the source. How the source made its calls: active means growth percent below 10; inactive means the rest.
# Key:
# Assay in all cases: NCI-60 one-dose screen, 48 h (100 = growth as untreated, 0 = no growth, -100 = all killed)
# Conditions in all cases: 10 µM unless noted
# HCT-15 colon = tested on: HCT-15 colon
# HT29 colon = tested on: HT29 colon
# SNB-75 CNS = tested on: SNB-75 CNS
# SNB-19 CNS = tested on: SNB-19 CNS
# U251 CNS = tested on: U251 CNS
# PC-3 prostate = tested on: PC-3 prostate
# SK-MEL-5 melanoma = tested on: SK-MEL-5 melanoma
# UACC-62 melanoma = tested on: UACC-62 melanoma
# LOX IMVI melanoma = tested on: LOX IMVI melanoma
# SK-MEL-28 melanoma = tested on: SK-MEL-28 melanoma
SMILES,growth (HCT-15 colon),growth (HT29 colon),growth (SNB-75 CNS),growth (SNB-19 CNS),growth (U251 CNS),growth (PC-3 prostate),growth (SK-MEL-5 melanoma),growth (UACC-62 melanoma),growth (LOX IMVI melanoma),growth (SK-MEL-28 melanoma)
CN1C(=O)C23CC4(C56CC78SSC(CO)(C(=O)N7C5Nc5ccccc56)N(C)C8=O)c5ccccc5NC4N2C(=O)C1(CO)SS3 (stereo not given),-82.3% (active),-77.3% (active),-100% (active),-98.3% (active),-100% (active),-99.5% (active),-95% (active),-95.6% (active),-93.6% (active),-90.6% (active)
CCCCCC1(CCBr)C(=O)NC(=O)NC1=O,97.7%,107%,99.2%,111%,93.4%,100%,109%,108%,104%,118%
CC12CC=CCC1CCC1C2CCC2(C)C(c3ccc(=O)oc3)CCC12O (stereo not given),-66.3% (active),-44.7% (active),-61.7% (active),-98.3% (active),-73.3% (active),-6.92% (active),-47.5% (active),-72.9% (active),,-33.8% (active)
CC(=O)[O][Hg][O]C(C)=O,93.8%,73.8%,72.6%,110%,84.6%,86.3%,102%,97.2%,70.9%,106%
CC1=C(CCCOC(=O)[C@H](N)CC(C)C)C2=C(C)C3(CC3)[C@@](C)(O)C(=O)C2=C1,4.16% (active),12.6%,-7.8% (active),45.4%,35.9%,28.5%,-67.6% (active),11.3%,41.8%,33.8%
CC1=C2[C@@H](CC1)[C@]1(C)O[C@@](C(C)C)(C[C@H]1O)[C@H]2OC(=O)C1CC1c1ccccc1 (stereo not given in full),89.8%,103%,88%,102%,84.3%,56.9%,85.4%,75.6%,,105%
COc1ccc(/C=C\c2cc(OC)c(OC)c(OC)c2)cc1OCC(=O)Nc1nc2ccc(OC(F)(F)F)cc2s1,22.2%,97.5%,7.25% (active),42.7%,26%,34%,27.3%,31.1%,27.1%,34.4%
O=C(CC1(O)C(=O)N(Cc2ccccc2)c2ccc(Cl)cc21)c1ccc(C(=O)NCC2CCC3(CC2)OOC2(CCCCC2)OO3)cc1 (stereo not given),-14.1% (active),-69.7% (active),-61.7% (active),30.9%,-81.8% (active),-54.3% (active),,53%,-78.5% (active),58.5%
C[C@@H]1C[C@@]2(C)[C@@H](CC[C@@H]3[C@@H]2CC[C@]2(C)C(=O)CC[C@@H]32)CC1=O,103%,91.8%,86.2%,96.7%,101%,97.3%,,99.4%,98.5%,76.7%
Cn1cc(-c2csc(-c3cn(CCN4CCOCC4)c4ccccc34)n2)c2cccnc21,46.5%,70.4%,74.5%,84.4%,67.3%,20.5%,17.6%,,67.1%,78.2%
CC(C)CCC(=O)O[C@H]1CC[C@H]2[C@@H]3CCC4=CC(=O)CC[C@]4(C)[C@H]3CC[C@]12C,97.4%,106%,82.6%,105%,99.2%,92.8%,96.5%,,97.9%,99.8%
C/C(=C\c1ccn(-c2ccc(N)cc2C(F)(F)F)n1)[C@@H]1C[C@@H]2O[C@]2(C)CCC[C@H](C)[C@H](O)[C@@H](C)C(=O)C(C)(C)[C@@H](O)CC(=O)O1,14%,10.5%,-7.43% (active),21.5%,13.3%,15.4%,,27.7%,26.4%,63.2%
Cc1ccc(S(=O)(=O)C(Cl)(Cl)Cl)cc1,100%,89%,81.5%,102%,88.7%,67.4%,99.9%,,,107%
O=[N+]([O-])c1c(Br)sc(Br)c1[N+](=O)[O-],-13.9% (active),-58% (active),63.1%,76%,-31% (active),67.5%,,-1.09% (active),-65.3% (active),
CC(C)=CC1C(C(=O)OCc2cccc(Oc3ccccc3)c2)C1(C)C (stereo not given),98.9%,86.5%,115%,98.4%,98.6%,92.8%,,78.4%,93.4%,119%
CCC1CC(O)c2c(O)c3c(c(O)c2C1O)C(=O)c1cccc(O)c1C3=O (stereo not given) (tested in a mixture with another compound),-20.2% (active),-24.6% (active),-93.5% (active),-16.4% (active),-12.2% (active),-33.4% (active),,-71.7% (active),-28.1% (active),
CC(C)=CCC/C(C)=C/C=N\N=C(/N)N[N+](=O)[O-],97.6%,97.6%,89.8%,99.2%,93.5%,97.6%,98.8%,95.6%,,114%
CC[C@H](C)[C@H](NC(=O)C12C3C4C1C1C2C3C41NC(C)=O)C(=O)N(C)[C@H](C[C@@H](OC(C)=O)c1nc(C(=O)N[C@@H](Cc2ccccc2)C[C@H](C)C(=O)OC)cs1)C(C)C (stereo not given in full),24.8%,4.53% (active),38.6%,56.1%,9.8% (active),11.3%,-13.4% (active),,14.9%,59.6%
COc1ccc2c(c1)c(-c1nc(-c3cn(C)c4ncccc34)cs1)cn2CCCCN1CCCCC1,-80.9% (active),-72.6% (active),63.9%,-1.68% (active),-85.6% (active),-66.3% (active),-80.4% (active),,-78% (active),-69% (active)
CNC(=O)Oc1cccc(C(F)(F)F)c1,117%,108%,113%,103%,114%,104%,105%,97.7%,,105%
Fc1ccc2c(c1)c(-c1nc(-c3c[nH]c4ncccc34)cs1)cn2CCCCN1CCCCC1,-72% (active),-97% (active),-70.5% (active),-88.5% (active),-87.7% (active),-86.5% (active),-83.1% (active),,-79.3% (active),-86.9% (active)
CC[C@H](C)[C@H](NC(=O)NC(C)(C)C)C(=O)N(C)[C@H](C[C@@H](OC(C)=O)c1nc(C(=O)N[C@@H](Cc2ccccc2)C[C@H](C)C(=O)OC)cs1)C(C)C,9.49% (active),5.85% (active),34.1%,47.6%,11.5%,11.3%,-44.4% (active),,16%,53.2%
C#Cc1ccc2c(c1)C(c1ccccc1)=NCC(=O)N2C,26.4%,13.1%,53.9%,46.6%,36.9%,54.4%,34.7%,31%,,59.1%
c1cnc2[nH]cc(-c3csc(-c4cn(CCCCN5CCCCC5)c5ccccc45)n3)c2c1,51%,34.4%,70.3%,90.4%,86.3%,63.1%,70.4%,,84.2%,83%
COc1ccc2c(c1)c(-c1nc(-c3c[nH]c4ncccc34)cs1)cn2CCCCN1CCCCC1,-76.7% (active),-72.4% (active),-75.4% (active),-71.1% (active),-75.3% (active),-79% (active),-81.3% (active),,-83.1% (active),-85.1% (active)
O=C1C2C(C(=O)[N]1[Hg][c]1cccs1)C1(Cl)C(Cl)=C(Cl)C2(Cl)C1(Cl)Cl (stereo not given),-76.8% (active),8.75% (active),59.5%,51.5%,-67.6% (active),33.4%,24%,,-90.7% (active),-76.9% (active)
CN1C(=O)C(=Cc2cn(CCCCCCn3c4ccccc4c(=O)c4ccccc43)c3ccccc23)C(=O)N(C)C1=O,92.1%,96.1%,91.4%,104%,99.2%,89.8%,94.3%,,93%,98%
